For 4 compounds, growth results are on record in PubChem BioAssay (NCI).

Compounds without any hit were thinned out: in the full panel of roughly 83,000, 20% have a hit.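 In brief: 96-well plates, 48 h treatment, single concentration, percent growth endpoint.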 A number with no mark means an inactive call. Calls of active or inactive are those of the source. How the source made its calls: active means growth percent below 10; inactive means the rest.

Experiment in all cases: NCI-60 one-dose screen, 48 h (100 = growth as untreated, 0 = no growth, -100 = all killed)
What all share (details): 10 µM unless noted

For assay [1], the system named is NCI-H322M lung.
The test system of assay [2] is HOP-62 NSCLC.
In assay [3] the test system is NCI-H460 lung.
Assay [4] concerns HOP-92 NSCLC.
In assay [5] the test system is NCI-H522 lung.
Assay [6] has as its system 786-0 renal.
Assay [7] has as its system COLO 205 colon.
Assay [8] has as its system DU-145 prostate.
In assay [9] the test system is A549/ATCC NSCLC.

Turning to `Cc1[nH]nc2ncc(C#Cc3cncc(C(=O)Nc4ccc(CN5CCN(C)CC5)c(C(F)(F)F)c4)c3)cc12`, the growth in [1] is 44.3%; in assay [2] it was 28.9%; in assay [3], 10.7%; in assay [4] it was -23% (active); in assay [5] it was 47.8%; in assay [6], 43.1%. In addition, the growth in assay [7] is -25.6% (active); in assay [8] it was 36.4%.

On to `CC(C)Sc1nc(Nc2ccc(S(N)(=O)=O)cc2)c(C#N)c(-c2ccc(F)cc2)n1`, for which the growth is 73.5% in [5], 79% in assay [7] and 25.1% in [8].

Turning to `Nc1cc(-c2c[nH]c3ccc(Cl)cc23)nc2cc(-c3c[nH]c4ccc(Cl)cc34)nn12`, the growth in assay [1] is 56.8%; in assay [2] it was 85.7%; in assay [3], 12.1%; in assay [4] it was 28.9%; in assay [5] it was 28.8%; in assay [9], 44.2%. In addition, the growth in assay [6] was 60.5%; in assay [7], 93.2%; in assay [8] it was 53.4%.

Turning to `O=C1[C@H]2Cc3c([nH]c4ccccc34)[C@@H](c3ccc(Br)cc3)N2C(=O)CN1C1CCN(Cc2ccccc2)CC1`, the growth was 67% in assay [1]; 54% in assay [2]; 30% in assay [3]; 28.9% in assay [4]; -36.7% (active) in assay [5]; 20.7% in assay [9]. For the same compound, the figures for the growth in assay [6], in [7] and in [8] were 41.1%, 12.7% and 38.8%, respectively.
